Results published in PubChem BioAssay (EPA / NIEHS).
Records with an inconclusive call do not appear. Calls of active or inactive are those of the source. How the source made its calls, unless noted: active means hit-call score of the fitted dose curve at least 0.9, where 1 is the maximum; inactive means score below 0.9.

Legend:
[1] = TOX21_TR_RXR_BLA_Antagonist_Followup_viability: Viability Assessment in the Tox21 Thyroid Hormone Receptor beta Retinoid X Receptor alpha (RXRa) Antagonism Beta-lactamase (BLA) Follow-Up Assay (AID 2283979; active means hit-call score of the fitted dose curve at least 0.9, where 1 is the maximum)
Summary of the method: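 RXRa-bla HEK293T cells (2,500/well, phenol red-free DMEM, 2% charcoal-stripped FBS) were attached 5 h, then exposed to compounds at 11 concentrations in triplicate for 16 h at 37C. Viability measured by CellTiter-Glo ATP luminescence, bidirectional fitting versus DMSO.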

[2] = CCTE_Harrill_HTTr_Viability_DMEM_12hr: (Pilot) CCTE's 12-hour Cell Viability Assessment for the High-Throughput Transcriptomics (HTTr) Platform, in MCF-7 cells cultured in DMEM + 10% fetal bovine serum, Harrill Lab (AID 2283974)
Summary of the method: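 MCF-7 cells in DMEM + 10% FBS exposed 12 h to an eight-point dilution series; membrane integrity scored by propidium iodide exclusion with high-content imaging, bidirectional fitting versus DMSO.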

[3] = CCTE_Harrill_HTTr_Viability_DMEM_24hr: (Pilot) CCTE's 24-hour Cell Viability Assessment for the High-Throughput Transcriptomics (HTTr) Platform, in MCF-7 cells cultured in DMEM + 10% fetal bovine serum, Harrill Lab (AID 2283975)
Summary of the method: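 MCF-7 cells in DMEM with 10% FBS exposed for 24 hours to an eight-point dilution series. Membrane integrity by propidium iodide exclusion with high content imaging; bidirectional fit against DMSO.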

[4] = CCTE_Harrill_HTTr_Viability_PRF_DMEM_6hr: (Pilot) CCTE's 6-hour Cell Viability Assessment for the High-Throughput Transcriptomics (HTTr) Platform, in MCF-7 cells cultured phenol red-free DMEM + 10% charcoal-stripped fetal bovine serum, Harrill Lab (AID 2283976)
Summary of the method: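 MCF-7 cells in phenol red-free DMEM with 10% charcoal-stripped FBS exposed 6 hours to an eight-point dilution series. Propidium iodide exclusion imaged; curves fitted bidirectionally against DMSO.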

[5] = CCTE_Harrill_HTTr_Viability_PRF_DMEM_12hr: (Pilot) CCTE's 12-hour Cell Viability Assessment for the High-Throughput Transcriptomics (HTTr) Platform, in MCF-7 cells cultured in phenol red-free DMEM + 10% charcoal-stripped fetal bovine serum, Harrill Lab (AID 2283977)
Summary of the method: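 MCF-7 cells in phenol red-free DMEM with 10% charcoal-stripped FBS exposed 12 hours to an eight-point dilution series. Viability assessed by high-content imaging of propidium iodide exclusion; bidirectional fit versus DMSO.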

[6] = CCTE_Harrill_HTTr_Viability_PRF_DMEM_24hr: (Pilot) CCTE's 24-hour Cell Viability Assessment for the High-Throughput Transcriptomics (HTTr) Platform, in MCF-7 cells cultured in phenol red-free DMEM + 10% charcoal-stripped fetal bovine serum, Harrill Lab (AID 2283980)
Excerpt: This is a cell-based assay that evaluates cell viability using high content imaging to evaluate membrane integrity using propidium iodide dye exclusion in a 384 well format.One of seven assay components measured from the CCTE_Harrill_HTTr_Viability assay. This was part of a pilot experiment. This is a cell-based assay that evaluates cell viability in MCF-7 cells cultured in phenol red-free DMEM + 10% charcoal-stripped fetal bovine serum. High content imaging is used to evaluate membrane integrity using propidium iodide dye exclusion. Measurements are taken at 24 hours after chemical dosing in 384-well format.The assay component endpoint CCTE_Harrill_HTTr_Viability_PRF_DMEM_24hr was analyzed with bidirectional fitting relation to DMSO as the negative control and baseline of activity. Using a type of viability reporter to understand changes in cytotoxicity, gain-of-signal activity can be used to evaluate membrane integrity using propidium iodide dye exclusion. To generalize the intended target to other relatable targets, this assay endpoint is annotated to cell cycle, where the subfamily is cytotoxicity.
Chemicals were tested in MCF7 cells in an eight point dilution series with a twenty-four hour exposure duration.

[7] = CCTE_Harrill_HTTr_Apoptosis_DMEM_6hr: (Pilot) CCTE's 6-hour Apoptosis Assessment for the High-Throughput Transcriptomics (HTTr) Platform, in MCF-7 cells cultured in DMEM + 10% fetal bovine serum, Harrill Lab (AID 2283981)
Excerpt: This is a cell-based assay that evaluates apoptosis using high content imaging to evaluate activation of caspase-3/7 using the CellEvent Caspase 3/7 Green detection reagent in 384-well format.One of seven assay components measured from the CCTE_Harrill_HTTr_Apoptosis assay. This was part of a pilot experiment. This is a cell-based assay that evaluates apoptosis in MCF-7 cells cultured in DMEM + 10% fetal bovine serum. High content imaging is used to evaluate activation of caspase-3/7 using the CellEvent Caspase 3/7 Green detection reagent. Measurements are taken at 6 hours after chemical dosing in 384-well format.The assay component endpoint CCTE_Harrill_HTTr_Apoptosis_DMEM_6hr was analyzed with bidirectional fitting relation to DMSO as the negative control and baseline of activity. Using a type of viability reporter, gain-of-signal activity can be used to evaluate activation of caspase-3/7 using the CellEvent Caspase 3/7 Green detection reagent to understand changes in apoptosis. To generalize the intended target to other relatable targets, this assay endpoint is annotated to cell cycle, where the subfamily is apoptosis.
Chemicals were tested in MCF7 cells in an eight point dilution series with a six hour exposure duration.

[8] = CCTE_Harrill_HTTr_Apoptosis_DMEM_12hr: (Pilot) CCTE's 12-hour Apoptosis Assessment for the High-Throughput Transcriptomics (HTTr) Platform, in MCF-7 cells cultured in DMEM + 10% fetal bovine serum, Harrill Lab (AID 2283982)
Summary of the method: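 MCF-7 cells in DMEM + 10% FBS, exposed 12 h to an eight-point dilution series; caspase-3/7 activation imaged with CellEvent Green. Bidirectional fit versus DMSO.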

[9] = CCTE_Harrill_HTTr_Apoptosis_DMEM_24hr: (Pilot) CCTE's 24-hour Apoptosis Assessment for the High-Throughput Transcriptomics (HTTr) Platform, in MCF-7 cells cultured in DMEM + 10% fetal bovine serum, Harrill Lab (AID 2283983)
Summary of the method: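 MCF-7 cells in DMEM + 10% FBS, eight-point dilution series, 24 h exposure. Caspase-3/7 activation imaged by high-content imaging with CellEvent Caspase 3/7 Green. Bidirectional curve fitting against DMSO baseline.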

[10] = CCTE_Harrill_HTTr_Apoptosis_PRF_DMEM_6hr: (Pilot) CCTE's 6-hour Apoptosis Assessment for the High-Throughput Transcriptomics (HTTr) Platform, in MCF-7 cells cultured phenol red-free DMEM + 10% charcoal-stripped fetal bovine serum, Harrill Lab (AID 2283984)
Summary of the method: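 MCF-7 cells in phenol red-free DMEM + 10% charcoal-stripped FBS, eight-point dilution series, 6 h exposure. Caspase-3/7 activation imaged by high-content imaging with CellEvent Caspase 3/7 Green; bidirectional fit versus DMSO baseline.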

Measured: outcome

CC(C)c1cccc(C(C)C)c1N1C(=O)c2ccc(O)cc2C1=O
inactive: [1]

CC[C@H](C)C(=O)O[C@H]1C[C@@H](C)C=C2C=C[C@H](C)[C@H](CC[C@@H]3C[C@@H](O)CC(=O)O3)[C@H]21
not listed: [1]
inactive: all other assays above

CCC(C)(C)C(=O)O[C@H]1C[C@@H](C)C=C2C=C[C@H](C)[C@H](CC[C@@H]3C[C@@H](O)CC(=O)O3)[C@H]21
not listed: [1]
inactive: all other assays above
